The full list was thinned out, with hits kept by preference.
CD40 NFkB inh – CD40 pathway inhibition in BL2 cells | inhibition, % at 10 µM | actives 0.94% (n = 83,000) | AID 1053188 | BL2 NF-kB luciferase reporter, CD40L-induced, 4 h;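 active means mean inhibition of at least 50% with a set share of replicates also reaching that level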;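 further: 0% = neutral control wells and 100% = IKK inhibitor VII at 50 µM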
Starred values were filed as active, the others as inactive; ! = not active in a repeat; [ ] = dose if it differs, or a comment.

SMILES	CD40 NFkB inh
Cc1ccc(OCc2cc(C(=O)N3CCc4sccc4C3)no2)cc1C	38*
CCN(CC)CCCNc1nc2ccccc2c2[nH]c3ccc(OC)cc3c12	103*
COCC(=O)N1CC(=O)N2[C@H](C1)[C@H](c1ccc(C#CC3CC3)cc1)[C@@H]2CO	-12[25 µM]
O=C(CCN1CCCCC1)c1ccc2c(c1)OCCO2	0
N#C/C(=C\c1ccc(O)c(O)c1)C(=O)NCCCc1ccccc1	1
COc1ccc(NC(=O)N(C)C[C@@H]2OCCCC[C@@H](C)Oc3ccc(NC(=O)Nc4ccccc4)cc3C(=O)N([C@@H](C)CO)C[C@H]2C)cc1	-12
CO[C@@H]1CN(C)C(=O)c2ccc(NC(=O)C3CCOCC3)cc2OC[C@@H](C)N(CC2CC2)C[C@@H]1C	-10
COCC(=O)N1[C@H](CO)[C@@H](c2ccc(-c3ccccc3OC)cc2)C12CN(C(C)=O)C2	-2[25 µM]
Cn1cnc(CCNC(=O)C[C@@H]2CC[C@@H]3[C@H](COC[C@@H](O)CN3C(=O)Nc3ccc(C(F)(F)F)cc3)O2)c1	52*[25 µM]
O=C1C=C(NCCc2cc(Br)c(O)c(Br)c2)C(=O)c2ncccc21	32
O=C1NNC(=O)C1c1ccccc1	7
O=C(C[C@H]1C[C@H]2c3cc(NC(=O)Nc4ccc(F)cc4)ccc3O[C@H]2[C@H](CO)O1)NC1CCCC1	7
COc1cccc2sc(N3CCN(C(=O)c4ccc([N+](=O)[O-])o4)CC3)nc12	76*
CC(=O)Nc1ncnc2c1c(-c1ccc(Cl)cc1)nn2C(C)(C)C	7
C[C@H](CO)N1C[C@H](C)[C@@H](CN(C)C(=O)Nc2cccc(C(F)(F)F)c2)OCc2ccccc2-c2c(n(C)c3ccccc23)C1=O	46[25 µM]
CC[n+]1c(/C=C2/C=C(C)CC(C)(C)C2)sc2ccc(OC)cc21	80*
Cc1nnc(NC(=O)c2ccc(N3CCCC3=O)cc2)s1	-39
Cc1[nH]c2ccccc2c1CCO	18
COc1ccc2c3c([nH]c2c1)[C@@H](CO)N(C(=O)CN1CCOCC1)CC31CCN(CC2CCCC2)CC1	8[25 µM]
COc1ccc(-c2cnc3c(c2)C(=O)N([C@H](C)CO)C[C@@H](C)[C@@H](CN(C)C(=O)Nc2c(C)noc2C)O3)cc1	65*[25 µM]
N#C[C@@H]1[C@H](c2ccccc2C2=CCCC2)[C@@H](CO)N1C(=O)C1CCCC1	3[25 µM]
N#CC1(NC(=O)Cn2ncc(Cl)c(Cl)c2=O)CCCCC1	119*
Cc1ccc(S(=O)(=O)N[C@@H]2CC[C@@H](CCNC(=O)C3CCCC3)O[C@@H]2CO)cc1	-6
COc1ccc(S(=O)(=O)N(C)C[C@@H]2OCCCC[C@H](C)Oc3ccc(NC(=O)Nc4ccc(F)cc4)cc3C(=O)N([C@H](C)CO)C[C@H]2C)cc1	-4
C[C@@H]1CN([C@@H](C)CO)C(=O)CCCn2cc(nn2)CO[C@@H]1CN(C)Cc1ccc2cccnc2c1	-9[25 µM]
SMILES	CD40 NFkB inh
CC(=O)Nc1ccc(S(=O)(=O)N(CCCN2CCOCC2)Cc2cccs2)cc1	3
CCN1CC(=O)N2[C@H](C1)[C@H](c1ccc(Br)cc1)[C@@H]2CO	-8[25 µM]
COc1ccc2c3c([nH]c2c1)[C@H](CO)N(C(C)=O)CC31CCN(C(=O)Nc2ccc(F)cc2F)CC1	9[25 µM]
O=C(c1ccccc1)N1C[C@@H]2[C@H](c3ccccc31)[C@H](CO)N2C(=O)c1ccccn1	-10
CC(=O)N1[C@@H]2c3ccc(-c4ccc(F)cc4)c(=O)n3C[C@@H]2[C@@H](CO)[C@@H]1C(=O)NC1CCC1	9[25 µM]
COc1ccccc1C(=O)Nc1ccc2c(c1)C(=O)N(C)[C@H]1CC[C@H](CC(=O)Nc3cc(F)ccc3F)O[C@@H]1CO2	30[25 µM]
Cc1ccc(-c2ccc([C@H]3[C@H](CO)N4C(=O)CN(C(=O)NC(C)C)C[C@@H]34)cc2)cc1	-14[25 µM]
Cc1ccccc1-c1ccc([C@@H]2[C@@H](CO)N3CCCCN(S(=O)(=O)c4ccc(F)cc4)C[C@@H]23)cc1	0[25 µM]
CCCCCC(=O)Nc1cccc2ccccc12	-13
Cn1cnc([N+](=O)[O-])c1Sc1ccncn1	5
COC(=O)Cn1cnc2sc3c(c2c1=O)CCCC3	3
COc1ccccc1CNC(=O)C[C@@H]1CC[C@H]2[C@@H](COC[C@H](O)CN2Cc2ccc3c(c2)OCO3)O1	18[25 µM]
O=C(COC(=O)Cc1ccsc1)Nc1ccc(Cl)cc1F	3
O=C(Nc1ccccc1)N1C[C@@H]2[C@H](c3ccccc31)[C@@H](CO)N2Cc1ccccc1	3[25 µM]
C[C@@H]1CN([C@@H](C)CO)C(=O)c2c(c3ccccc3n2C)-c2ccccc2CO[C@@H]1CN(C)Cc1ccccc1	39
O=C(Nc1cccc2ncccc12)c1cc2ccccc2o1	-10
Cc1cnc(C(=O)OC(C)C(=O)Nc2ccc(Cl)cn2)cn1 (configuration not stated)	7
COc1ccccc1CN(C)C[C@@H]1OCc2ccccc2-c2ccccc2C(=O)N([C@H](C)CO)C[C@@H]1C	-3[25 µM]
c1ccc(-c2nccc(-c3ccco3)n2)nc1	-25
Cn1cnc(CCNC(=O)C[C@@H]2CC[C@@H]3[C@H](COC[C@H](O)CN3C(=O)Nc3ccc(C(F)(F)F)cc3)O2)c1	5[25 µM]
COc1cccc(S(=O)(=O)N2C[C@@H]3N[C@H](C2)C3c2ccc(/C=C/c3ccccc3)cc2)c1 (some centres not stated)	46*!
C[C@H](C(=O)N(C)C[C@@H]1OCc2ccccc2-c2c(n(C)c3ccccc23)C(=O)N([C@H](C)CO)C[C@@H]1C)c1ccccc1	-11
C1CCC(C(CC2CCCCN2)C2CCCCC2)CC1 (configuration not stated)	78*
O=C(C[C@@H]1CC[C@@H]2[C@H](COC[C@@H](O)CN2C(=O)c2ccccc2F)O1)NCc1ccc(Cl)c(Cl)c1	2[25 µM]
Cc1nc(Nc2nc3ccccc3o2)nc(C)c1C	6
SMILES	CD40 NFkB inh
CC(=O)OCC(=O)C1(O)CCC2C3CCC4=CC(=O)CCC4(C)C3(Cl)C(O)CC21C (configuration not stated)	62*
Cc1ccnc(Sc2ccc([N+](=O)[O-])cn2)n1	-15
Cc1ccc(NC(=O)CNC(=O)c2ccc(Oc3ccccc3)cc2)nc1	-20
C/C=C/c1ccc2c(c1)[C@H]1[C@H](CCN1S(=O)(=O)c1cccc(F)c1)[C@@H](CO)N2	-11[25 µM]
C[C@H]1CN([C@@H](C)CO)C(=O)c2cccc(NS(=O)(=O)c3ccc(Cl)cc3)c2O[C@H]1CN(C)Cc1ccc(C(=O)Nc2ccccc2N)cc1	-43[25 µM]
C[C@@H]1CN([C@H](C)CO)C(=O)c2ccccc2-c2ccccc2CO[C@@H]1CN(C)Cc1ccc(Oc2ccccc2)cc1	41[25 µM]
COc1ccc(S(=O)(=O)N(C)C[C@@H]2OCc3ccccc3-c3ccccc3C(=O)N([C@H](C)CO)C[C@H]2C)cc1	-1
COC(=O)C[C@](O)(CCCC(C)(C)O)C(=O)O[C@@H]1C(OC)=C[C@]23CCCN2CCc2cc4c(cc2[C@H]13)OCO4	92*[25 µM]
CCc1cnc(N2[C@H](C#N)[C@H](c3ccc(C#CCC4CCCC4)cc3)[C@H]2CO)s1	5[25 µM]
COCC(=O)N1[C@@H](C#N)[C@@H](c2ccc(C#Cc3ccccc3F)cc2)[C@@H]1CO	-14[25 µM]
CC(OC(=O)c1cc(Br)ccc1O)C(=O)Nc1ccc(S(=O)(=O)N2CCCC2)cc1 (configuration not stated)	65*
CN(C)C(=O)[C@H]1[C@H](CO)[C@H]2Cn3c(ccc(-c4ccccc4)c3=O)[C@H]2N1CCC(F)(F)F	14
COC(C(=O)Nc1ccc(S(=O)(=O)N2CCCCC2)cc1)c1ccccc1 (configuration not stated)	-2

Assay outcomes as filed in PubChem BioAssay.
